High-throughput results deposited in PubChem by National Center for Advancing Translational Sciences (NCATS).
Anthrax LT inh – qHTS Assay for Anthrax Lethal Toxin Internalization. Potency, µM (doses to about 40 µM), most hits filed as inhibitors. 70,000 compounds, 0.67% hits. Cells, anthrax lethal toxin internalization, FRET ratio (460/530); further: nearly all actives have a fitted effect of over 50% in size
AmpC inh det – Promiscuous and Specific Inhibitors of AmpC Beta-Lactamase (assay with detergent). P00811. purified AmpC, nitrocefin hydrolysis with detergent. Potency, µM (top dose mostly 28.7 µM). 71,000 compounds, 0.09% hits; active means well fitted curve in the direction sought with a large enough effect; inconclusive means small, poorly fitted or top-dose-only effect
Target sequence (P00811 whole entry, looked up): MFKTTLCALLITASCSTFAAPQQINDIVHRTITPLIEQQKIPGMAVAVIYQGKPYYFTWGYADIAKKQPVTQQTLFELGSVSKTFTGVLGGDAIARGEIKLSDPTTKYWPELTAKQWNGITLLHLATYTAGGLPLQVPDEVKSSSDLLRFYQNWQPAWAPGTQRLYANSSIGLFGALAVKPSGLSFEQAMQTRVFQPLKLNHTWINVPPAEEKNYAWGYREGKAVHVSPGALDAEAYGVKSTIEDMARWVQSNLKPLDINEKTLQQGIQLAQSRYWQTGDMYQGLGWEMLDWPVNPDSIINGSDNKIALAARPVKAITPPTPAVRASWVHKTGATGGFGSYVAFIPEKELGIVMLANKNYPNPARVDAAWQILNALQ
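E. coli AmpC (5.3 nM) in 20 mM phosphate pH 7.0 with 0.01% Triton X-100, preincubated 15 min RT with compound; nitrocefin (2 uL of 800 uM stock) hydrolysis followed by 480 nm absorbance every 20 s over 4 min.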
AmpC inh no det – Promiscuous and Specific Inhibitors of AmpC Beta-Lactamase (assay without detergent). AmpC nitrocefin hydrolysis, absorbance 480 nm, no detergent. AID 585, 2007. 71,000 compounds, 1.8% hits. Potency, µM (doses to about 28.7 µM). P00811
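Enzyme, pH 7.0 phosphate. Compound titrations were pre-incubated with AmpC for 15 min at room temperature before nitrocefin (stock 800 uM) addition; product formation was recorded at 480 nm every 20 s for 4 min.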
SmPrx2 inh – Schistosoma Mansoni Peroxiredoxins (Prx2); Schistosoma mansoni peroxiredoxin 2 (Prx2); S. mansoni Prx2 activity coupled to TGR/GSH (TGR is thioredoxin glutathione reductase), NADPH fluorescence loss, qHTS; Potency, µM; 65,000 compounds, 0.07% hits
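Prx2 activity was followed as the loss of NADPH fluorescence (ex 365/em 450 nm), read every 30 sec for 8 min after H2O2 start. The enzyme mix (50 nM Prx2, 25 nM TGR, GSH, NADPH; pH 7.4 phosphate buffer) was incubated with compound for 15 min at room temperature first.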
Numbers stand for hits; - = inactive; ? = inconclusive; . = not tested or not shown; [ ] = dose if it differs, or a comment. The list is not random: actives were taken first. Their share in the collection is about 2.4%. Unless noted, the call rests on the fitted dose curve.

SMILES	Anthrax LT inh	AmpC inh det	AmpC inh no det	SmPrx2 inh
COc1ccc(C2CC(=O)N3CN(c4ccc(C)c(Cl)c4)CSC3=C2C#N)cc1 (centres undefined)	-	-	2.5µM[single pt active]	.
CN1CCc2c(sc3c2C(=O)NC(c2cccc(OC(=O)c4cccs4)c2)N3)C1 (centres undefined)	?	-	3.2µM[single pt active]	-
C[C@H](Br)CN(C[C@H](C)Br)c1ccc2c(c1)Cc1ccccc1-2	-[8 µM]	-[5.75 µM]	-[5.75 µM]	-
CN(C)C(=O)Nc1cccc(C(F)(F)F)c1	?	-	-	.
CN1CCc2c(sc3c2C(=O)NC(c2ccco2)N3)C1 (centres undefined)	?	-	-	-
O=C(c1ccccc1C(=O)N1CCN(c2ccccc2F)CC1)N1CCN(c2ccccc2F)CC1	-	-	-	.
Cc1ccc2c(c1)-c1c(cnn1CC(=O)Nc1ccccc1N1CCN(C)CC1)CO2	5µM	-	-	-
ClC1=C(Cl)C2(Cl)C3C(Cl)C=CC3C1(Cl)C2(Cl)Cl (centres undefined)	16µM	-	-	.
Cc1cc(NC(=O)c2cc(-c3ccco3)on2)nn1Cc1ccc(Cl)cc1	-	-	15.8µM	-
Cc1ccc2c(c1)-c1c(cnn1CC(=O)O)CO2	-	-	-	-
N#Cc1c(NC(=O)CSc2ncnc3sccc23)oc(-c2ccco2)c1-c1ccco1	?	-	7.9µM	-
CCOC(=O)CN1C(=O)C(=O)c2cccc(C)c21	-	-	4µM[single pt active]	-
CCCCC[C@@H](O)[C@@H]1C(=O)O[C@@H](C)[C@@H](O)\C=C/C=C\C=C/C=C\C=C(\C)[C@H](O)C[C@H](O)C[C@H](O)C[C@H](O)C[C@H](O)C[C@H](O)C[C@@H]1O	-[8 µM]	-[5.75 µM]	-[5.75 µM]	-
COc1cccc(-c2nn(C)c3sc(C(=O)N4CCN(c5ccccn5)CC4)cc23)c1	10µM	-	-	-
O=P(O)(O)c1ccccc1 (tested in a mixture with another compound)	-[8 µM]	-[5.75 µM]	-[5.75 µM]	-
COc1cccc(-c2nc(NCc3ccccc3OC)c3ccccc3n2)c1	13µM	-	-	-
CCn1c(SCC(=O)Nc2oc(-c3ccccc3)c(-c3ccccc3)c2C#N)nnc1-c1ccco1	?	-	?	-
CN(C)c1ccc(/C=C2/C(=O)Nc3ccccc32)cc1	13µM	-	-	-
Cc1ccc(NC(=O)C2CCCN(S(=O)(=O)c3ccc4c(c3)oc(=O)n4C)C2)nc1 (centres undefined)	-	-	4µM[single pt active]	-
COc1ccc(OCCSc2ncnc3nc[nH]c23)cc1	-	-	4µM[single pt active]	-
Cc1cc(C)n(-c2nc3ccccc3nc2N2CCN(S(=O)(=O)c3ccc(F)c(C)c3)CC2)n1	-	-	-	-
O=C(Cn1nc(Cc2cccnc2)c2ccccc2c1=O)N1CCC2(CC1)OCCO2	-	-	-	-
C[C@H]1C[C@@H]2[C@H]3CCC4=CC(=O)C=C[C@@]4(C)[C@]3(Cl)[C@@H](Cl)C[C@]2(C)[C@]1(O)C(=O)COP(=O)(O)O	-[8 µM]	-[5.75 µM]	-[5.75 µM]	-
CCCN(CCC)CCCNC(=O)c1cc2cc3ccc(OC)cc3nc2o1	?	-	-	-
Clc1ccc(N2C[C@H]3CC[C@@H](C2)N3)nn1	-	-	-	-
SMILES	Anthrax LT inh	AmpC inh det	AmpC inh no det	SmPrx2 inh
O=C(O)C1CCCN1S(=O)(=O)c1cccc2cccnc12 (centres undefined)	-	-	-	-
COc1ccccc1OCC(=O)N(Cc1nc(-c2ccc(Cl)cc2)no1)C(C)C	?	-	-	-
COc1cccc([C@@H]2Oc3ccc(OC)cc3/C(=N/OC[C@@H](C)[C@H](OCc3ccccc3)C(C)C)[C@@H]2O)c1	-[1.6 µM]	.	.	.
O=Cc1ccc(OC2C=CC(c3ccccc3)OC2CO)cc1 (centres undefined)	-[8 µM]	.	.	.
Cc1ccccc1NS(=O)(=O)c1ccc(C2CNC(=O)C2)cc1 (centres undefined)	-	-	-	-
CCCC1C(c2ccco2)NC(c2ccco2)CC1(C)O (centres undefined)	10µM	-	-	-
N#Cc1cccc(NC(=O)N2CCC3(CC2)CCN(C(=O)c2csnn2)CC3)c1	-	-	-	-
CC(C)N(Cc1nc(-c2ccccc2)no1)C(=O)CSc1ccccc1	-	-	-	-
Cc1ccc(CCNC(=O)CC2Oc3ccc(C)cc3NC2=O)cc1 (centres undefined)	-	-	4µM[single pt active]	-
CC1(C(=O)NC2CCCCC2)CCC(=O)N1Cc1cccnc1 (centres undefined)	-	-	4µM[single pt active]	-
COc1ccccc1CNc1nc(-c2cccc(C#N)c2)nc2ccccc12	?	-	?	-
CC(C)N(Cc1nc(-c2ccc(Cl)cc2)no1)C(=O)CCC1CCCC1	?	-	3.98µM[single pt active]	-
O=C(Cn1cc2c(n1)CCCC2)Nc1ccccc1Br	-	-	4µM[single pt active]	-
COc1cc2cc(C(c3nnnn3C3CCCC3)N3CCc4ccccc43)c(=O)[nH]c2cc1OC (centres undefined)	?	-	-	-
CC(=O)N1CCC[C@@]2(CCN(Cc3nccs3)C2)C1	-	-	-	-
Cc1ccccc1NC(=O)c1ocnc1C	-	-	4µM[single pt active]	-
Cc1nn(C)c(C)c1S(=O)(=O)N1CCCC(C(=O)NC2CCCCCC2)C1 (centres undefined)	-	-	3.98µM[single pt active]	-
O=C1c2ccccc2C(Nc2ccc(S(=O)(=O)N3CCOCC3)cc2)N1c1cccnc1 (centres undefined)	?	-	4µM[single pt active]	-
Cc1ccc(Cl)cc1N1CCN(C(=O)c2cc3c(=O)n(C)c4ccccc4c3n2C)CC1	-	-	4µM[single pt active]	-
CC(=O)OCC(=O)[C@@]1(O)CC[C@@H]2[C@@H]3CCC4=CC(=O)CC[C@@]4(C)[C@H]3C(=O)C[C@]21C	-	-	-	-
CC(C)(C)[C@@]1(O)C[C@@H]2OC(=O)C[C@@]23C(=O)O[C@H]2OC(=O)[C@@H](O)[C@]231	-	-	-	-
Cc1cc(C)nc(SCC(=O)c2ccc(O)cc2O)n1	-	-	3.98µM[single pt active]	-
CCOC(=O)N1CCN(C(=O)c2cnn3ccccc23)CC1	-	-	4µM[single pt active]	-
